FBPA Giardia inh = Giardia lamblia aldolase inhibition; A8B2U2; purified Giardia FBPA; Potency, µM (top dose mostly 59.6 µM), usual class: inhibitors; 0.71% of 290,000 active; AID 2451; note: nearly all actives have a fitted effect of over 55% in size
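Giardia FBPA (40 nM reagent) was preincubated 10 min at RT with compound (up to 57.5 uM final), then substrate plus GAPDH/TPI/NAD/arsenate coupling system with diaphorase/resazurin was added; resorufin fluorescence (525/598 nm) was read after 20 min.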
Cycloheximide cs = counter-screen for Shiga toxin inhibitors: cycloheximide protein synthesis inhibition; AID 2314; max response, %; cell reporter, cycloheximide protein synthesis inhibition counterscreen; 12% of 300,000 active; in the data active = max response mostly above about 13%, no sharp cut-off; inactive = mostly below about 14%; note: read at 38.3 µM for the half of the compounds with a filed dose
Shiga toxin inh = blocks Shiga toxin action in Vero cells. 9.2% of 290,000 active. inhibition, % at 38.7 µM. AID 2315. Vero cells, Shiga toxin protein synthesis inhibition reporter; in the data active = inhibition mostly above about 28%, no sharp cut-off; inactive = mostly below about 43%
TbPYK inhibitor = inhibitors of Trypanosoma brucei pyruvate kinase; Q57TT1; TbPYK enzyme, Kinase-Glo Plus ATP luminescence, 45 min; Potency, µM (highest dose often 76.8 µM), hits mostly inhibitors; 0.12% of 410,000 active; note: nearly all actives have a fitted effect of over 50% in size
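Quantitative HTS: titrated library compounds versus trypanosomal pyruvate kinase in TEA buffer (pH 7.2) containing KCl, MgCl2, BSA and Tween-20. Reactions were initiated with ADP, 130 uM final. Kinase-Glo Plus luminescence was read after 45 min at RT.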
RE007 growth inh = less growth of the S. pombe RE007 Vpr strain. S. pombe RE007 Vpr strain, BacTiter-Glo ATP luminescence, 24 h. Potency, µM (titrated, usually from 92.2 µM), actives largely listed as inhibitors. 0.21% of 360,000 active. AID 651644; active = well fitted falling curve with a large enough effect; inconclusive = small, poorly fitted or top-dose-only effect; inactive = no such curve, though single readings can be large or run the other way; note: nearly all actives have a fitted effect of over 50% in size
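Fission yeast RE007 carrying one integrated HIV-1 vpr copy, seeded at OD 0.01 in PMG+AL medium with 23 nL pinned compound. Grown 24 h at 30 degrees; viability read by BacTiter-Glo luminescence after 5 min.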
LmPK inh = blocks Leishmania mexicana pyruvate kinase activity; Q27686; purified LmPK, Kinase-Glo ATP luminescence, 1 h; Potency, µM (doses to about 57.5 µM), most hits filed as inhibitors; 0.37% of 290,000 active
Target sequence (Q27686 whole entry, looked up): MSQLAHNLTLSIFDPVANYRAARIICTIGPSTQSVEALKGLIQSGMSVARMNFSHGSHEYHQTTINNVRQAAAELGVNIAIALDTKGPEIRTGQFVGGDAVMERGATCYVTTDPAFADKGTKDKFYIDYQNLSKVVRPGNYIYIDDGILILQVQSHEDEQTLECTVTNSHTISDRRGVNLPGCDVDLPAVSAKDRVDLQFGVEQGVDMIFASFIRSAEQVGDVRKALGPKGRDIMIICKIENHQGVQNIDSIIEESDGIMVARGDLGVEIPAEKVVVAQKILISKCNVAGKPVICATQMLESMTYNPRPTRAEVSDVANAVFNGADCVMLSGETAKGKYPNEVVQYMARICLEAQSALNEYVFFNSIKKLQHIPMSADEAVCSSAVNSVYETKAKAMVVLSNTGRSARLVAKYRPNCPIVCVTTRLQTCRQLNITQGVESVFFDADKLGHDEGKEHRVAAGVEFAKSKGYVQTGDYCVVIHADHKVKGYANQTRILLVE
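ATP generated from ADP (0.1 mM) and PEP (0.5 mM) by 0.1 nM LmPK over 1 h at room temperature (pH 7.2 imidazole buffer) was detected by coupled luciferase luminescence. Values were normalized to uninhibited and no-enzyme wells.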
A number is an active result; i = inactive; ? = inconclusive; nt = not tested or not shown; + = active, no number; ! = repeats disagree; [ ] = dose if it differs, or a comment. The sample as a whole holds a higher share of hits than the screen did. Unless noted, calls come from the whole dose curve; as a rule, active = well fitted curve in the direction sought with a large enough effect; inconclusive = small, poorly fitted or top-dose-only effect, or another doubt; inactive = no such curve, though single readings can be large; an effect the other way counts as inactive or inconclusive.

SMILES	FBPA Giardia inh	Cycloheximide cs	Shiga toxin inh	TbPYK inhibitor	RE007 growth inh	LmPK inh
CCN1CCN(c2oc(-c3ccco3)nc2C#N)CC1	i	i	i	i	i	i
CCOC(=O)C1(CCOC)CCN(C(=O)c2ccc(CSC)o2)CC1	nt	i	i	i	i	i
COc1ccc(C(=O)Nc2nc3c(s2)CCCC3)cc1Cl	nt	nt	nt	i	nt	nt
C/C=C/COC(=O)c1[nH]c2c(c1C)C(=O)CC(c1ccc(N(C)C)cc1)C2 (centres undefined)	i	23	i	i	i	i
CN(Cc1ccccc1C(F)(F)F)C(=O)C1CCC(=O)N(CC2CCCCC2)C1 (centres undefined)	nt	nt	nt	i	i	nt
C/C(=N\Nc1ccccn1)c1ccc(N2CCOCC2)cc1	i	41	116	i	i	i
O=C(c1ccco1)c1cn(Cc2ccc(Cl)cc2)c2ccccc12	i	23	i	i	i	i
Cc1cccc2cc(C#N)c(NCc3ccccc3)nc12	18µM	i	i	i	i	i
CC1(C)CC2C1CCC1(C)OC2(C)CCC1O (centres undefined)	i	nt	nt	nt	nt	nt
Cc1ccc(N=c2c([N+](=O)[O-])nn(-c3ccc4c(c3)OCCO4)n2O)c(Cl)c1	i	35	89	nt	nt	i
Cc1ccc2c(nc3s/c(=C/c4cccs4)c(=O)n32)c1C	i	30	i	i	i	i
CCCCC(=O)N1C/C=C\C(c2ccc(OC)cc2)N(Cc2ccc(F)cc2)C(=O)C1C (centres undefined)	i	i	i	nt	nt	nt
Cc1ccc2c(c1)-c1onc(C(=O)N3CCN(c4ccc(Cl)cc4)CC3)c1CO2	nt	nt	nt	i	nt	nt
O=C(Nc1ccc(F)cc1)c1ccc2c(c1)NC(=O)c1ccccc1S2	nt	nt	nt	i	nt	nt
CC(C)c1ccc2nc3sc(C(=O)N4CCc5ccccc5C4)c(N)c3cc2c1	i	24	i	i	i	i
Cc1ccc(-c2cc(N)n(-c3ccc(F)cc3)n2)cc1	i	48.8	67.0	i	i	i
C[C@H](CO)N1C[C@H](C)[C@@H](CN(C)S(=O)(=O)c2cccs2)Oc2c(NS(=O)(=O)c3ccccc3)cccc2C1=O	nt	nt	nt	i	i	nt
Cc1ccc(C)c(-n2c3nc(=O)n(C)c(=O)c-3cc3ccccc32)c1	i	i	i	i	i	i
CCCC(=O)NC(=S)Nc1cccc(NC(=O)c2ccc(Cl)cc2Cl)c1	i	i	i	i	i	i
COc1ccc(-c2nc(C)ncc2N=Nc2ccccc2)cc1	i	20	i	i	i	i
NC(=O)c1cc2c3ccccc3ccn2c1-c1ccccc1	?	52.0	94.0	i	i	i
O=C(CSc1ccccn1)Nc1ccc(NC(=O)CSc2ccccn2)cc1	i	i	i	i	?	i
O=C(C1CCCN(C2CC(=O)N(c3ccc(Cl)cc3)C2=O)C1)N1CCCC1 (centres undefined)	nt	i	i	i	5.6µM	i
COc1ccc(CCNC(=O)Cn2cc(S(=O)(=O)Cc3ccccc3F)c3ccccc32)cc1OC	nt	nt	nt	i[15.4 µM]	nt	nt
Cc1ccc2oc(C(=O)N3CCC(N4CCSCC4)CC3)c(C)c2c1	nt	i	i	i	i	i
SMILES	FBPA Giardia inh	Cycloheximide cs	Shiga toxin inh	TbPYK inhibitor	RE007 growth inh	LmPK inh
CCCc1nnc(NC(=O)CSc2nc3ccccc3[nH]2)s1	i	19	44	i	i	i
N#Cc1ccccc1NC(=O)COC(=O)c1ccc2c(c1)OCCO2	i	19	i	i	i	i
Cc1cc(Nc2cccc(C(=O)O)c2)n2ncnc2n1	i	14	19	i	i	i
OCC1(CO)COC(C(Cl)(Cl)Cl)OC1	nt	nt	nt	i	nt	nt
COc1ccc(OC)c(NC(=O)CN2CCCN(Cc3ccccc3Cl)S2(=O)=O)c1	nt	nt	nt	i[15.4 µM]	nt	nt
CO/C=C\C=C/c1nnn(-c2ccc(Cl)cc2)n1	i	41	70	i	?	i
O=C(Nc1ccc(NC(=O)C2CC2)cc1)c1ccco1	i	43	63	i	i	i
COc1ccc(C(=O)c2cnc(/N=C/N(C)C)s2)cc1	i	42	+	i	i	i
COc1cc([C@@H]2CC(=O)c3c(O)cc(O)cc3O2)ccc1O	i	i	i	nt	nt	nt
O=C(c1ccc2c(c1)N(Cc1ccc(Cl)cc1)C(=O)c1ccccc1S2=O)N1CCC(Cc2ccccc2)CC1 (centres undefined)	nt	nt	nt	i	nt	nt
COc1cccc(Cn2c(=O)cnc3cnc(Nc4ccccc4)nc32)c1	i	nt	nt	nt	nt	nt
CCOC(=O)c1cc2sc(C)cc2n1CC(=O)Nc1cccc(C)c1C	i	i	i	i	i	i
O=C(COc1cccc(Cl)c1)Nc1ccc2c(c1)CCC2	i	38	78	i	?	i
Cc1cccn2cc(CSc3ccccc3N)nc12	i	31	i	i	i	i
COc1cc(CNc2ccc(N3CCCCC3)cc2)ccc1OCC(=O)NC(C)(C)C	i	12.7	40.1	i	?	i
CC(C)(C)c1ccc(C(=O)NCCC(=O)N2CCCC2)cc1	i	40	96	i	i	i
CCCCC(=O)NCc1ccccc1Cl	i	23	i	i	i	i
Cc1noc(C)c1/C=N/Nc1ccccn1	i	i	i	i	i	i
COc1ccc(-c2noc(CSc3nnc(-c4ccncc4)n3-c3ccc(C)cc3)n2)cc1OC	nt	nt	nt	i	nt	nt
Cc1[nH]c2ccccc2c1C(=O)COC(=O)C1CCC(=O)N1 (centres undefined)	i	i	i	i	i	i
Cc1ccc(C)c(OCc2cc(C(=O)N3CCN(c4ccccc4)CC3)no2)c1	nt	92.7	97.6	i	i	i
C/C(=N\n1c(C)nc2ccccc2c1=O)c1ccc(N)cc1	nt	nt	nt	i	i	nt
CN1C(=O)CCC2(c3ccccc3)CC=C(O)C=C12 (centres undefined)	nt	nt	nt	i	i	nt
Cc1ccc(-c2ccc(=O)n(Cc3c(F)cccc3Cl)n2)cc1	i	20	i	i	i	i
O=C(OCc1c(Cl)cccc1Cl)c1ccccn1	i	i	i	i	i	i

Bioassay records as filed in PubChem BioAssay.
